# PubChem BioAssay (Tox21)
# Inconclusive results are not listed. Values without a mark were called inactive. Calls come from the whole dose curve; as a rule, active = well fitted cell-killing curve with a large enough effect in the repeat runs; inconclusive = weak or mixed curves; inactive = flat fitted curve, though single readings scatter.
# Experiment: qHTS assay to identify small molecule antagonists of the estrogen related receptor (ERR) signaling pathway from Tox21 library - cell viability counter screen (AID 1224834); note: nearly all actives have a fitted effect of over 30% in size
# Conditions: ERR reporter cells viability, CellTiter-Fluor, 17.5 h; series mostly up to 92.4 µM; viability change, negative = cytotoxic: at the top concentration
# From the text: National Center for Advancing Translational Sciences [NCATS]
# NIH Chemical Genomics Center [NCGC]
# U.S. Environmental Protection Agency [EPA]
# National Institutes of Environmental Health Sciences [NIEHS]
# National Toxicology Program [NTP]
# U.S. Food and Drug Administration [FDA]
# Estrogen related receptors (ERRs), the first orphan nuclear receptors discovered, play an important role in the control of cellular energy metabolism. ERRs are required for high-energy production in response to the environmental challenges. ERR-alpha was also identified as an adverse marker for breast cancer progression; ERR-alpha-positive tumors have a poor prognosis. To screen and to identify environmental compounds that perturb the ERR signaling pathways could provide valuable information for potential therapeutic or preventive measures in the treatment of metabolic disease. To differentiate true ERR antagonists or agonist from cytotoxic substances, the assay is multiplexed with cell viability assay.
# Tox21 Assay Protocol Summary:
# The ERR cells were dispensed at 2,000 cells/5 ul/well in 1536-well white plates using a Multidrop dispenser. After the assay plates were incubated at a 37 C/5% CO2 incubator for 6 hours, 23 nL of compounds dissolved in DMSO, positive and negative controls or DMSO only was transferred to the assay plate by a pin tool. The plates were incubated at 37 C for 17.5 hours. 1 ul/well of CellTiter-Fluor reagent was added into the assay plates using a Flying Reagent Dispenser. After 30-minute incubation at 37 C/5% CO2, the fluorescence intensity in the plates was measured using a ViewLux plate reader.
# % is set by controls: 0 for no effect and ±100 for the full control effect.
row,SMILES,"viability change, negative = cytotoxic"
1,CCCCOCCOC(=O)COc1nc(Cl)c(Cl)cc1Cl,8.32%
2,BrCc1cccc(Oc2ccccc2)c1,-1.9%
3,CN(C)C(=O)CNC(=O)Cc1ccccc1,-3.84% [at 42.5 µM]
4,CN=C(NC#N)Nc1ccc(C2=NNC(=O)CC2C)cc1 (stereo not given),5.7% [at 42.5 µM]
5,CCOC(=O)[C@H](CCc1ccccc1)N[C@@H](C)C(=O)N1C(=O)N(C)C[C@H]1C(=O)O,1.46% [at 42.5 µM]
6,CCCCNC1CC(C)(C)NC(C)(C)C1,1.95%
7,NS(=O)(=O)c1cc2c(cc1Cl)CN(C1CCCCC1)C2=O,-1.27% [at 42.5 µM]
8,NCCS,-0.623% [at 42.5 µM]
9,CCCCCCOc1ccccc1C(N)=O,-0.211% [at 42.5 µM]
10,C[C@H](CCC(=O)O)[C@H]1CC[C@H]2[C@@H]3C(=O)C[C@@H]4CC(=O)CC[C@]4(C)[C@H]3CC(=O)[C@]12C,2.27% [at 42.5 µM]
11,COc1ccc(C2CNC(=O)C2)cc1OC1CCCC1 (stereo not given),2.78% [at 42.5 µM]
12,O=S(=O)(O)CCN1CCN(CCO)CC1,6.75%
13,CC(=O)NCc1c(I)c(NC(C)=O)c(I)c(C(=O)O)c1I,4.76% [at 42.5 µM]
14,NNc1nnc(NN)c2ccccc12,-1.07% [at 42.5 µM]
15,ClCCCl,0.315%
16,C=C(C)C(=O)OCCN(CC)CC,0.825%
17,CCCCCCOC(=O)CC,6.18%
18,Cc1cccc(C)c1NC(=O)c1ccccc1C(=O)O,0.595% [at 42.5 µM]
19,CN1CCN(CC(=O)N2c3ccccc3C(=O)Nc3cccnc32)CC1,2.62% [at 8.39 µM]
20,CCCCNc1ccc(C(=O)OCCN(C)C)cc1,3.79% [at 42.5 µM]

row,SMILES,"viability change, negative = cytotoxic"
1,O=C(OCC(COC(=O)c1cccnc1)(COC(=O)c1cccnc1)COC(=O)c1cccnc1)c1cccnc1,2.2% [at 42.5 µM]
2,CCOC(=O)/C=C/c1ccccc1,-4.06%
3,CCCCCCCCC1CCC(=O)O1 (stereo not given),0.476%
4,O=C(O)c1ccc(Cl)cc1Cl,3.34%
5,O=C(NCCN1CCOCC1)c1ccc(Cl)cc1,3.12% [at 42.5 µM]
6,c1ccc2c(c1)ccc1c3ccccc3ccc21,3.43% [at 42.5 µM]
7,Nc1nnc(-c2cccc(Cl)c2Cl)c(N)n1,3.95% [at 42.5 µM]
8,O=C(/N=N/C(=O)OCc1ccccc1)OCc1ccccc1,-6.4%
9,CCCC/C=C\CCCCCCCCCC=O,1.7%
10,CN1C(C)(C)CCCC1(C)C,-2.17% [at 42.5 µM]
11,C=Cc1ccccn1,4.02%
12,CC(C)C(=O)OCc1cccc(OC(=O)[C@@H]2N3C(=O)[C@@H](NC(=O)Cc4ccccc4)[C@H]3SC2(C)C)c1,0.771% [at 42.5 µM]
13,Cc1nc2n(c(=O)c1CCN1CCC(c3noc4cc(F)ccc34)CC1)CCC[C@H]2O,0.131% [at 19 µM]
14,CCCCCCCCCCl,6.09%
15,CC(=O)/C=C/C1C(C)=CCC(C)C1(C)C (stereo not given),-0.0138%
16,CC(=O)Nc1ccc(S(=O)(=O)Cl)cc1,-0.745%
17,CC(CC=O)CCCC(C)(C)O (stereo not given),-5.58%
18,Cc1ccccc1N=O,3.22%
19,Cc1cc(C(C)(C)C)c(O)c(C)c1CC1=NCCN1,0.157% [at 42.5 µM]
20,N[C@@H](COP(=O)(O)O)C(=O)O,-0.524% [at 19 µM]
